The source of these data is PubChem BioAssay (NCI).

The panel holds about 83,000 compounds, 20% with a hit somewhere; the sample as a whole holds those more often.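 Growth was measured after 48 h exposure to one concentration of compound in 96-well plates. Values under 10 count as active.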 Values without a mark were called inactive. Activity calls are given as the source filed them.

Assay in all cases: NCI-60 one-dose screen, 48 h (100 = growth as untreated, 0 = no growth, -100 = all killed)
Common to all, as to conditions: 10 µM

Assay [1] has as its system SK-MEL-2 melanoma.
Assay [2] concerns SN12C renal.
The subject of assay [3] is UO-31 renal.
For assay [4], the system named is ACHN renal.
Assay [5] has as its system CAKI-1 renal.
Assay [6] has as its system A498 renal.
In assay [7] the test system is CCRF-CEM leukemia.
Assay [8] concerns MOLT-4 leukemia.
Assay [9] has as its system TK-10 renal.
Assay [10] relates to EKVX NSCLC.

On to `O=C1/C(=C/c2ccc(O)cc2)Oc2ccc(Cl)cc21`, for which the growth in assay [1] was 109%; in assay [2], 84.6%; in [3], 38.5%; in assay [4], 95.4%; in assay [5], 77.1%; in assay [6], 125%. The growth in assay [7] was 88.2%; in assay [8] it was 81.1%.
`c1ccc(C2CCCCC2)c(OCCCCCN2CCNCC2)c1`: the growth in assay [1] is 82%; in assay [3], 66.6%; in assay [4], 53.3%; in assay [5], 66.2%; in assay [6] it was 52.4%; in assay [7], 27.1%. The growth in assay [8] was 33.5%.
Regarding `COc1cc(-c2nc3ccccc3[nH]2)ccc1OCc1nnc(-c2ccc(Br)cc2)o1`, the growth in assay [1] is 105%; in assay [3], 79.5%; in assay [9] it was 130%; in assay [4], 98.6%; in [5], 95.5%; in assay [6], 79.6%. Moreover, the growth in assay [7] is 67.9%; in [8], 63.8%.
As to `COc1ccc(Cn2cc3c(c2-c2cc(OC)c(OC)c(OC)c2)CCc2cnoc2-3)cc1N`, the growth is 27.4% in assay [10]; 27.6% in assay [2]; 40.4% in [3]; 75.6% in assay [9]; 38.8% in assay [4]; 6.52% (active) in assay [5]. Further, the growth in [6] was 25%; in assay [7], 23.7%; in assay [8] it was 24.6%.
As for `O=C(COc1ccc(-c2nc3ccccc3[nH]2)cc1)N=Nc1c(O)[nH]c2ccccc12`, the growth in assay [1] is 113%; in assay [3] it was 93.4%; in [9] it was 128%; in [4], 98.7%; in assay [5] it was 99.2%; in [6], 86.4%. For the same compound, the growth was 4.95% (active) in [7] and 91.8% in assay [8].
Consider `COc1cc(C2C=C(c3ccc(Cl)cc3)N=C3SC(C)=CN32)cc(OC)c1OC` (centres undefined), for which the growth in [1] was 102%; in assay [3], 79.3%; in assay [9], 71%; in assay [4], 105%; in assay [5] it was 88.7%; in assay [6], 86.1%. Moreover, the growth in assay [7] was 89.2%; in assay [8], 80.2%.
In the case of `CNC(=O)c1cc(Oc2ccc(NC(=O)Nc3ccc(Cl)c(C(C)(C)C)c3)c(F)c2)ccn1`, the growth in assay [1] is 44.2%; in [3], 41.6%; in assay [9], 54.8%; in assay [4], 31.5%; in assay [5], 54.4%; in assay [6] it was 53.4%. For the same compound, the growth is 40.6% in assay [7] and 36.6% in [8].
On to `O=C(O)CCCN1C(=O)NC2(C1=O)c1ccccc1-c1ccccc12`, for which the growth is 83.2% in assay [1]; 88.4% in [3]; 90.1% in [9]; 104% in assay [4]; 98.4% in [5]; 101% in assay [6]. The values for the growth in [7] and in assay [8] were 96.5% and 101%, respectively.
On to `CCOC(=O)C(=O)Cc1cccnn1`, for which the growth was 111% in assay [10]; 99.9% in assay [2]; 82.9% in assay [3]; 101% in [9]; 103% in assay [4]; 103% in assay [5]. The results for the growth in assay [6], in assay [7] and in assay [8] were 113%, 91.7% and 93.4%, respectively.
For `COc1ccc(C(C)=O)cc1N1C(=O)C2C(C1=O)C1(c3ccccc3)C(=O)C2(c2ccccc2)C(c2ccc(C)cc2)=C1c1ccc(C)cc1` (centres undefined), the growth in assay [1] is -0.955% (active); in [3], -4.71% (active); in assay [9], 13.7%; in assay [5], 6.11% (active); in [6], 54.1%; in assay [7], 8.66% (active). The growth in assay [8] is 12.6%.
As for `CCOC(=S)Sc1ccc([N+](=O)[O-])cc1[N+](=O)[O-]`, the growth in [1] is 91.4%; in [3] it was 78.1%; in assay [9], 94%; in assay [4], 60.4%; in assay [5] it was 29.9%; in assay [6] it was 88.2%. The growth was 14.4% in assay [7] and 48.5% in assay [8].
As for `c1ccc(CC(NCCNC(Cc2ccccc2)c2ccccc2)c2ccccc2)cc1` (centres undefined), the growth is 69.8% in assay [1]; 27.3% in assay [3]; 61.1% in [9]; 20.6% in [4]; 7.43% (active) in assay [5]; 61.8% in assay [6]. Also, the growth in [7] is 10.1%; in assay [8] it was -13.2% (active).
Regarding `O=C(O)CCCCSCCCCC(=O)O`, the growth in assay [1] is 93.2%; in assay [3], 92.7%; in assay [9] it was 92%; in [4], 104%; in assay [5] it was 100%; in assay [6] it was 118%. Besides, the values for the growth in assay [7] and in assay [8] were 95.8% and 93.1%, respectively.
Consider `COc1nc2c(c(=O)[nH]1)C(c1ccc(Oc3ccnc4cc(Cl)ccc34)c(OC)c1)C=C(c1cc(OC)c(OC)c(OC)c1)N2` (centres undefined), for which the growth in assay [1] was 82.6%; in [3], 74.5%; in assay [9] it was 103%; in assay [4], 102%; in [5], 94.1%; in assay [6], 81.9%. For the same compound, the figures for the growth in [7] and in [8] were 87.4% and 78%, respectively.
In the case of `COc1ccc(-c2cc(/C=C/C(=O)c3ccc(N)cc3)[nH]n2)cc1OC`, the growth was 80.8% in assay [1]; 27.3% in [3]; 39.3% in [9]; 50.5% in assay [4]; 31% in [5]; 52.8% in [6]. Further, the growth in assay [7] is 7.41% (active); in assay [8], 7.23% (active).
Consider `O=C(c1ccccc1)C(Nc1ccccc1)c1ccccc1` (centres undefined), for which the growth is 90.9% in assay [1]; 66.9% in [3]; 93.6% in assay [9]; 89.2% in assay [4]; 87.3% in assay [5]; 94.6% in [6]. Further, the growth is 94.1% in [7] and 90.8% in assay [8].
On to `Cc1ccc(C2C=C(c3ccc(Cl)cc3)N=C3SC=CN32)c(Br)c1` (centres undefined), for which the growth in assay [1] is 105%; in [3] it was 57.8%; in assay [9] it was 125%; in [4] it was 91.8%; in assay [5], 65.1%; in assay [6], 87%. Also, the growth was 55.7% in assay [7] and 64.9% in assay [8].
For `COc1cccc(C(=O)N(c2ccc(F)c(F)c2)C(C(=O)NC(C)(C)C)c2cc3c(C)cc(C)cc3nc2Cl)c1` (centres undefined), the growth in assay [1] was 77.1%; in [3], 48.5%; in assay [9], 70.5%; in assay [5] it was 42.9%; in assay [6], 59.8%; in assay [7], 53.8%. The growth in assay [8] was 43.8%.
Consider `CCN(CC)CCOC(=O)c1ccc(N=Nc2ccc(O)c(OC)c2)cc1`, for which the growth was 87.8% in assay [1]; 87.8% in [3]; 87.2% in assay [9]; 105% in assay [4]; 97.4% in assay [5]; 80.8% in assay [6]. Further, the growth in assay [8] was 93.8%.
On to `COc1ccc(COC(=O)CC(C)C)cc1`, for which the growth was 101% in [1]; 93.5% in assay [3]; 105% in [4]; 98.7% in [5]; 117% in assay [6]; 102% in assay [7]. In addition, the growth in assay [8] was 98.8%.
Regarding `COc1ccc(/C=C2\SC(=S)N(CCCN3CCOCC3)C2=O)c(OC)c1`, the growth was 99% in assay [1]; 86.8% in [3]; 104% in assay [9]; 98% in [4]; 94.4% in assay [5]; 102% in [6]. In assay [8], the growth is 94.4%.
Turning to `C=CCn1c(C)nc2cc(Nc3nc(Nc4ccc5nc(C)n(CC=C)c5c4)c4ccccc4n3)ccc21`, the growth is -84.1% (active) in assay [1]; -94.4% (active) in assay [3]; -97.2% (active) in assay [9]; -97.4% (active) in [4]; -86.4% (active) in assay [5]; -100% (active) in [6]. Further, the values for the growth in [7] and in assay [8] were -11.3% (active) and -26.8% (active), respectively.
`Cc1cc(Cl)ccc1Nc1nc(C(F)(F)F)ccc1C(=O)N/N=C/c1ccccc1Cl`: the growth in assay [1] is 19.2%; in [3] it was 7.23% (active); in assay [9], 19%; in assay [4], 16%; in assay [5], 5.28% (active); in [6], 21.8%. Moreover, the growth in assay [7] was 14.7%; in assay [8] it was 41.2%.
For the compound `CN(C)Cc1cccs1`, the growth in [1] was 103%; in assay [3], 82.9%; in assay [9], 101%; in [4] it was 96.7%; in [5], 98.3%; in [6], 117%. In addition, the growth in assay [7] is 80%; in assay [8], 96.3%.
For the compound `Cc1cc(C)c2nc(C)c(C)[n+]([O-])c2c1`, the growth in assay [1] is 106%; in assay [3], 88.3%; in [9], 99.3%; in assay [4], 109%; in assay [5] it was 96.9%; in assay [6], 146%. Further, the growth in assay [8] was 83.1%.
With `COc1cc(CSc2nc3ccc(C)cc3c(=O)n2Cc2ccccc2)cc(OC)c1OC`, the growth was 1.08% (active) in assay [1]; 32.1% in assay [3]; 52.7% in assay [9]; 46.7% in assay [4]; 28.8% in [5]; 7.01% (active) in [6]. The growth in [7] is 23.6%; in [8] it was 30.8%.
For the compound `COc1ccc(-c2nc(-c3nc4ccc(C)cc4[nH]3)c3ccccn23)cc1`, the growth was 47% in [1]; 14.4% in assay [3]; 69.4% in assay [9]; 55.6% in assay [4]; 46.9% in assay [5]; 19.6% in [6]. The growth in assay [7] is 18.7%; in assay [8], 40.4%.
Take `C#C[C@]1(O)CC[C@H]2[C@@H]3CC[C@H]4CC(F)(F)CC[C@]4(C)[C@H]3CC[C@@]21C`: the growth was 115% in assay [1]; 102% in assay [3]; 97.7% in assay [9]; 89.3% in [4]; 84.6% in assay [5]; 41.1% in assay [6]. In addition, the growth was 74.7% in assay [7] and 95.7% in [8].
